# From PubChem BioAssay
# Calls of active or inactive are those of the source.
# What was measured:
# [1] = small molecules captured by biotinylated probe aFSTL3 – biochemical, small-molecule microarray, fluorescence 635/667, stem cell growth factor project, primary screen (AID 1064); settings: higher = more signal;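 further: measures binding of the biotinylated anti-FSTL3 antibody to printed compounds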
# [2] = binders from COS7 lysate, DM2A8 probe, primary screen, torsin A project, cell lysate, small-molecule microarray, fluorescence 635/667 (AID 1065); settings: higher = more signal, COS7 lysate expressing mutant human TOR1A
# [3] = small molecules captured by biotinylated probe aFGF2 – biochemical, small-molecule microarray, fluorescence 635/667, stem cell growth factor project, primary screen (AID 1067); settings: higher = more signal;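 further: measures binding of biotinylated aFGF2 protein to printed compounds on slides; z-score merges feature fluorescence and signal-to-noise across triplicate slides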
# [4] = small molecules captured by biotinylated probe aFGF10 – biochemical, small-molecule microarray, fluorescence 635/667, stem cell growth factor project, primary screen (AID 1071); settings: higher = more signal;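 further: score merges 667 nm spot intensity and signal to noise from triplicate slides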
# [5] = target: Neurogenic locus notch homolog protein 2 (Homo sapiens) (UniProt Q04721); assay: small molecules binding Notch2 protein – biochemical, small-molecule microarray, 635 nm fluorescence, stem cell growth factors, primary screen (AID 1073); settings: higher = more signal
# [6] = target: Pro-neuregulin-1, membrane-bound isoform (Homo sapiens) (UniProt Q02297); assay: small molecules binding neuregulin-1 protein – biochemical, small-molecule microarray, fluorescence 635/667, psychiatric disease protein project, primary screen (AID 1075); settings: NRG1 binding, 635 nm fluorescence, higher = more signal;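 further: score combines 667 nm spot fluorescence with signal to noise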
# [7] = test system: Neuregulin-1 EGF-like domain; assay: small molecules binding NRG1 EGF domain – biochemical, small-molecule microarray, 635 nm fluorescence, primary screen (AID 1081); settings: higher = more signal;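 further: binding of the protein to compounds printed on small-molecule microarray slides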
# [8] = FRG1 expression reporter modulators in myotubes – cell-based, C2C12 myotubes, firefly/Renilla luciferase, luminescence, FRG1 inhibition for FSHD, primary screen (AID 1084); settings: FRG1 promoter luciferase, higher = more signal, called active from +8 up or from −8 down
# [9] = small molecules captured by biotinylated probe aFST – biochemical, small-molecule microarray, fluorescence 635/667, stem cell growth factor project, primary screen (AID 1086); settings: higher = more signal;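 further: score merges 667 nm fluorescence with signal-to-noise of each printed compound spot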
# [10] = binders of probe aHhip on microarray, primary screen, stem cell growth factor project, biochemical, small-molecule microarray, fluorescence 635/667 (AID 1087); settings: higher = more signal;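 further: score merges spot fluorescence at 667nm with spot signal to noise ratio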
# [11] = test system: PRMT1 (protein arginine N-methyltransferase 1); assay: small molecules binding arginine methyltransferase PRMT1 – biochemical, small-molecule microarray, 635 nm fluorescence, primary screen (AID 1088); settings: higher = more signal;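 further: binding of Prmt1 protein to compounds spotted on small-molecule microarray slides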
# [12] = growth effects on S. cerevisiae YJM789 – YJM789 clinical isolate, OD600, 24 h, basal, primary screen (AID 1089); settings: higher = more signal, called active from +8 up or from −8 down;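 further: growth of clinical yeast isolate S. cerevisiae YJM 789 seeded 1000 cells per well; test concentration not given here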
# [13] = S. pombe growth modifiers, basal conditions – strain 972, OD600, 24 h, no modulator, primary screen (AID 1090);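 further: basal condition with compound alone and no growth modifier present; test concentration not given here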; settings: S. pombe 972 growth, higher = more signal, called active from +8 up or from −8 down
# [14] = budding yeast growth modifiers under rapamycin – strain BY4716, OD600, 96 h, primary screen (AID 1091); further: test concentration not given here; settings: S. cerevisiae BY4716 + rapamycin, higher = more signal, called active from +8 up or from −8 down
# [15] = target: Torsin-1A-interacting protein 2 (Homo sapiens) (UniProt Q8NFQ8); assay: small molecules binding lysate-expressed LULL1 – cell lysate, human LULL1 lysate, 635/667 nm fluorescence, primary screen (AID 1092); settings: small-molecule microarray, hLULL1 lysate binding, 635 nm fluorescence; higher = more signal;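 further: probe is lysate of COS7 cells overexpressing human LULL1; score merges per-feature 667 nm fluorescence with signal-to-noise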
# [16] = optical density change of DRC41 E. coli – strain DRC41, OD650, 24 h, E. coli filamentation project, primary screen (AID 1093);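 further: MC1000 strain lacking acrAB efflux and sulA so SOS filamentation is blocked; test concentration not given here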; settings: E. coli DRC41 growth, higher = more signal, called active from +8 up or from −8 down
# [17] = probe aLefty2 binding to arrayed compounds – biochemical, biotinylated probe, 635/667 nm fluorescence, primary screen (AID 1094); settings: small-molecule microarray, higher = more signal;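 further: score merges spot fluorescence near 667 nm with spot signal-to-noise ratio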
# [18] = test system: Noggin (protein binding on small-molecule microarray); assay: small molecules binding Noggin protein – biochemical, 635/667 nm fluorescence, primary screen (AID 1095); settings: 635 nm fluorescence, higher = more signal;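 further: score merges 667 nm feature fluorescence with signal to noise over triplicate slides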
# [19] = target: Neurogenic locus notch homolog protein 3 (Homo sapiens) (UniProt Q9UM47); assay: small molecules binding NOTCH3 protein – biochemical, 635/667 nm fluorescence, primary screen (AID 1096); settings: small-molecule microarray, 635 nm fluorescence, higher = more signal
# [20] = probe aEGFR binding to arrayed compounds – biochemical, biotinylated probe, 635/667 nm fluorescence, primary screen (AID 1097); settings: small-molecule microarray, higher = more signal;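 further: probe is a biotinylated anti-EGFR antibody binding compounds printed on slides; score combines fluorescence near 667 nm and signal to noise of each spot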
# Torsin-1A-interacting protein 2 (Homo sapiens), sequence (Q8NFQ8 whole entry, looked up): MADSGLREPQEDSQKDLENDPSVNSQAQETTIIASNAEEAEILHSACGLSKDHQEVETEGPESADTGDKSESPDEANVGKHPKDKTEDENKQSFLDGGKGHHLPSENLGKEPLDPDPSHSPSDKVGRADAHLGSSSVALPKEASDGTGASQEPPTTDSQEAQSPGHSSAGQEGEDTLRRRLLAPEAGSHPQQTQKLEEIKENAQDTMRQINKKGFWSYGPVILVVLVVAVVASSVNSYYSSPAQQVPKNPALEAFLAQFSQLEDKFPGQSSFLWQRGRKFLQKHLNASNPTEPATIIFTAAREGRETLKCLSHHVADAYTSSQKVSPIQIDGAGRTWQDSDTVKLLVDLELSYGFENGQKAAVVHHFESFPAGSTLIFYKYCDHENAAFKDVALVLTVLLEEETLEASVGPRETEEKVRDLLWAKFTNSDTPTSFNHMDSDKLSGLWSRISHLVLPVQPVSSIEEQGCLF
# Pro-neuregulin-1, membrane-bound isoform (Homo sapiens), sequence (Q02297 whole entry, looked up, the tested form may be a part, canonical isoform): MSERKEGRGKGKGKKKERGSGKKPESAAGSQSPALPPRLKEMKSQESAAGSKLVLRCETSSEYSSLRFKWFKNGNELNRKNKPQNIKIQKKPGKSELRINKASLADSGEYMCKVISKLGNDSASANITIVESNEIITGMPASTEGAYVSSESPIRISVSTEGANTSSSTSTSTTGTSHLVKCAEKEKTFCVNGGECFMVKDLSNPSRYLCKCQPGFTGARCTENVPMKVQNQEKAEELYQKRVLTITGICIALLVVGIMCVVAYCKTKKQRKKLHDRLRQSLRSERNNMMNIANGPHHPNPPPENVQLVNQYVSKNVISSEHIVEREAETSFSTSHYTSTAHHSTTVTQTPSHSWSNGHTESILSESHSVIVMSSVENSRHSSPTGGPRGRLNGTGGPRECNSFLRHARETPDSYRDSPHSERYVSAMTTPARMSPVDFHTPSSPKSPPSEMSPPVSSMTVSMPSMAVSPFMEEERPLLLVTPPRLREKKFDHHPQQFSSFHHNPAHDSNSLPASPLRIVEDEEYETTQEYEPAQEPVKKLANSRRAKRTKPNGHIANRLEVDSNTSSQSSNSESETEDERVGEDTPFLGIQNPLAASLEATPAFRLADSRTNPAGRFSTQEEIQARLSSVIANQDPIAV
# Neurogenic locus notch homolog protein 2 (Homo sapiens), sequence (Q04721 whole entry, looked up, canonical isoform): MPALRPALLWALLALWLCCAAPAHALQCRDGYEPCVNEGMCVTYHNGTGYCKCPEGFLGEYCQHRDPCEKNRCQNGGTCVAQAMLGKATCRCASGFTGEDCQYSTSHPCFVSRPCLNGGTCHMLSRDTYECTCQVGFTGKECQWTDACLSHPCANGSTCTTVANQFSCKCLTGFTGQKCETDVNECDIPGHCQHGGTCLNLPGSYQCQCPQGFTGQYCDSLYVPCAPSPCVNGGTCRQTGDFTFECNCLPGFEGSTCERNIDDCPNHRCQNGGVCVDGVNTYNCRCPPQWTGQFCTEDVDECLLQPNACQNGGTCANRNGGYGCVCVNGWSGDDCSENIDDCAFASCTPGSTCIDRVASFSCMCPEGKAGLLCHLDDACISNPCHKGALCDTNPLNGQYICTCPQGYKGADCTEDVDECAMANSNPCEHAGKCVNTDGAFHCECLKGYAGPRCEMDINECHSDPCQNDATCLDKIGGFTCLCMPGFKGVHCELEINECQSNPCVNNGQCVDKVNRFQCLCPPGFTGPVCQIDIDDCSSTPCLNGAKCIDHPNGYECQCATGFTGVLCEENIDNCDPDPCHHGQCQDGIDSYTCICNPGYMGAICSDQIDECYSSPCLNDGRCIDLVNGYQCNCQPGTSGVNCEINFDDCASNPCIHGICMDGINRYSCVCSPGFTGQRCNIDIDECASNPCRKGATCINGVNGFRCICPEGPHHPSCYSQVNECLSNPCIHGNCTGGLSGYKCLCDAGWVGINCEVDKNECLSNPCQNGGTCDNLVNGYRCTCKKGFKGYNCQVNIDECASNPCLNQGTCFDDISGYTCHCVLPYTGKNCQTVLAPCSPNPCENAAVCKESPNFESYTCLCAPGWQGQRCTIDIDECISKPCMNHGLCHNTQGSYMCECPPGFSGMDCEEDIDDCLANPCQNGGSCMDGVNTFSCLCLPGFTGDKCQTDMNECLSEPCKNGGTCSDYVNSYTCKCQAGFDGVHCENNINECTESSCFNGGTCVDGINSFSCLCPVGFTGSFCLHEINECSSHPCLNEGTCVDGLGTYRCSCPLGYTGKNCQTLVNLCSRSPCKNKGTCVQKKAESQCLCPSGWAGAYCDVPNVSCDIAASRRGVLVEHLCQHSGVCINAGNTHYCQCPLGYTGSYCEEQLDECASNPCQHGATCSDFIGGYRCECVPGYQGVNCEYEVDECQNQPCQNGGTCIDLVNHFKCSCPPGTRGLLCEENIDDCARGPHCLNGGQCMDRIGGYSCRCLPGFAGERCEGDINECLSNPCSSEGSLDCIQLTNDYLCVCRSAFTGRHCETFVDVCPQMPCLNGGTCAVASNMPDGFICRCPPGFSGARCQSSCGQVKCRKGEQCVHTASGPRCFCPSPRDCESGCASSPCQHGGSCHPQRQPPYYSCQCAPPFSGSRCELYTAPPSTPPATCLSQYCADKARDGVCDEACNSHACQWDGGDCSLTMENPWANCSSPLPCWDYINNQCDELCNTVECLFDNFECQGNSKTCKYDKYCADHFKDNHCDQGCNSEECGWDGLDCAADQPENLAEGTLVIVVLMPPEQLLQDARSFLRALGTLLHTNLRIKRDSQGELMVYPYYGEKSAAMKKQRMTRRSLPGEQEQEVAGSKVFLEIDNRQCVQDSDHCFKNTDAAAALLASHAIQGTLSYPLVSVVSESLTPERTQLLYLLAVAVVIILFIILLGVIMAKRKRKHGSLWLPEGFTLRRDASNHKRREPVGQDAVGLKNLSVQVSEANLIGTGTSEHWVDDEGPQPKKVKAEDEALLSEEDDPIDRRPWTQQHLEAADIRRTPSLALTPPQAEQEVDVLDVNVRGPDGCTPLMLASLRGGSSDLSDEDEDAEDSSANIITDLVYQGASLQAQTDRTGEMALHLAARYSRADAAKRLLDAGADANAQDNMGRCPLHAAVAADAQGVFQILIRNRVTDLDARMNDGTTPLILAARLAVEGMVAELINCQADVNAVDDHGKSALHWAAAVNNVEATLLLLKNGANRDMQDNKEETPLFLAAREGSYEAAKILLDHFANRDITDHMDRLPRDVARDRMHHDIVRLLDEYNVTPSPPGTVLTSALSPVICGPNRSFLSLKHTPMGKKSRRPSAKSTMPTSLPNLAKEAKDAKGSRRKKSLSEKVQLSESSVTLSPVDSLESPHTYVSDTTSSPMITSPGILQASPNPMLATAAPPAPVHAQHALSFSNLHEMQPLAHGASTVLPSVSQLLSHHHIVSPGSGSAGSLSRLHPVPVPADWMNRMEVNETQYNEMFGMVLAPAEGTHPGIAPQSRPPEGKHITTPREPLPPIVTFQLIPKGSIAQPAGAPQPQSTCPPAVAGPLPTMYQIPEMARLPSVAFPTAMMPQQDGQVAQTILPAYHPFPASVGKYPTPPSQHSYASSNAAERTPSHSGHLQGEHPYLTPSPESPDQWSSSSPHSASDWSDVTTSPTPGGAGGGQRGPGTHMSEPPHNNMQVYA
SMILES,composite z-score [1],composite z-score [2],composite z-score [3],composite z-score [4],composite z-score [5],composite z-score [6],composite z-score [7],z-score [8],composite z-score [9],composite z-score [10],composite z-score [11],z-score [12],z-score [13],z-score [14],composite z-score [15],z-score [16],composite z-score [17],composite z-score [18],composite z-score [19],composite z-score [20]
COc1ccc(C(=O)O[C@H]2CC[C@]3(C)C4=C(CCC3C2(C)C)[C@]2(C)CC[C@H]([C@H](C)CCCC(C)C)[C@@]2(C)CC4)cc1 (stereo not given in full),-0.581,0.191,-0.128,0.338,0.611,0.133,0.456,-1.16 (inactive),0.18,0.0749,0.193,-0.292 (inactive),-1.52 (inactive),-0.262 (inactive),-0.445,1.71 (inactive),-0.0561,0.546,0.947,-0.0828
COCCOC(=O)N1C(=O)[C@@]2(c3cc(C#CC4=CCCCC4)ccc31)[C@H](C(=O)N1CCc3cc(OC)c(OC)cc3C1)[C@H]1C(=O)O[C@H](c3ccccc3)[C@H](c3ccccc3)N1[C@@H]2c1ccc(OCCO)cc1,-0.137,0.492,-0.0094,0.599,1.1,0.101,1.21,0.235 (inactive),0.533,-0.0121,1.55,1.34 (inactive),0.713 (inactive),3.16 (inactive),2.49,-0.217 (inactive),-0.119,0.916,1.09,-0.0357
COCCOC(=O)N1C(=O)[C@@]2(c3cc(C#CC4(O)CCCCCC4)ccc31)[C@H](c1ccc(O)cc1)N1[C@H](c3ccccc3)[C@H](c3ccccc3)OC(=O)[C@H]1[C@@H]2C(=O)Nc1nc2ccccc2s1,1.87,0.186,-0.045,0.769,1.15,1.15,1.02,1.41 (inactive),2.31,0.468,1.35,0.861 (inactive),-0.0153 (inactive),0.383 (inactive),3.08,-0.369 (inactive),1.04,1.59,1.1,0.292
CCCC#C[Si](O[C@H](CC)c1cn([C@H](CO)Cc2ccccc2)nn1)(C(C)C)C(C)C,-0.503,0.236,-0.0856,0.449,0.769,0.471,0.988,0.889 (inactive),-0.0393,-0.0003,0.869,-0.843 (inactive),-10.7 (active),-2.6 (inactive),1.48,0.858 (inactive),0.0166,0.681,0.584,-0.0563
C=CCNC(=O)[C@H]1[C@@H]2C(=O)O[C@@H](c3ccccc3)[C@@H](c3ccccc3)N2[C@@H](c2ccccc2OCCO)[C@]12C(=O)Nc1ccc(C#CC3=CCCCC3)cc12,-0.382,0.952,-0.0534,0.88,1.04,0.666,1.09,-2.87 (inactive),0.185,0.0695,1.55,2.06 (inactive),-1.27 (inactive),4.78 (inactive),2.58,1.25 (inactive),-0.117,1.23,1.1,-0.0108
CN(C)CCCCCCNC(=O)[C@@H]1C[C@@H]2C(=O)N[C@@H](CCCCN)C(=O)N2[C@@H]1c1cccc(OCCO)c1,3.04,2.4,0.862,1.13,1.05,2.75,1.52,0.718 (inactive),3.58,1.72,1.55,-5.46 (inactive),-5.83 (inactive),-1.3 (inactive),4.63,0.0508 (inactive),1.65,1.8,1.02,1.02
C=CCOC(=O)[C@H]1[C@@H]2C(=O)O[C@@H](c3ccccc3)[C@@H](c3ccccc3)N2[C@@H](c2ccc(OCCOC(=O)[C@@H]3C[C@@H]4C(=O)N[C@@H](CCCC[N+](C)(C)C)C(=O)N4[C@@H]3c3ccc(O)cc3)cc2)[C@]12C(=O)Nc1ccccc12,-0.518,0.964,-0.0503,0.439,0.459,0.206,1.15,0.277 (inactive),-0.367,-0.0618,1.55,-1.27 (inactive),-3.66 (inactive),-1.02 (inactive),2.84,0.155 (inactive),0.236,1.64,1.12,-0.0663
CCCCCC1=C2CNC(CCC)(C(=O)OC)C=C2C(C)C1=O (stereo not given),0.327,0.0422,-0.0074,0.159,1.14,0.92,0.993,0.488 (inactive),0.21,1.96,-0.523,0.0131 (inactive),0.277 (inactive),0.573 (inactive),2.13,-0.48 (inactive),0.0943,-0.236,0.358,0.189
O=C1NC(=O)C2C1C=CC(C(O)C(c1ccccc1)c1ccccc1)N2Nc1ccc(Cl)cc1Cl (stereo not given),0.246,-0.471,0.103,0.501,1.49,0.782,0.756,1.04 (inactive),1.44,0.0373,0.532,-0.111 (inactive),-0.767 (inactive),1.5 (inactive),2.86,-1.27 (inactive),0.185,0.561,0.982,-0.0267
CCOC(=O)C[C@H]1[C@H](OC(=O)c2cc3ccccc3oc2=O)[C@@H](NC(=O)C2CCCCC2)c2cc(OCCCO)ccc2N1C(=O)c1ccccc1,-0.565,0.0071,-0.121,0.642,1.29,0.0246,0.863,0.0161 (inactive),0.564,-0.0618,0.633,-0.415 (inactive),-0.894 (inactive),-0.0843 (inactive),1.45,2.03 (inactive),-0.0668,0.844,0.615,0.25
COC(=O)[C@@]1(Cc2ccc(F)cc2)[C@H]2c3cc(C(=O)N4CCCC4)n(Cc4cc(C)n(C)n4)c3C[C@H]2CN1C(=O)c1ccccc1,1.08,0.276,0.188,0.741,1.63,2.3,1.19,0.23 (inactive),0.939,0.28,0.364,-0.408 (inactive),-0.292 (inactive),1.2 (inactive),3.75,0.234 (inactive),0.555,-0.678,0.769,0.209
[N-]=[N+]=NCc1ccccc1[C@@H]1OC(c2ccc(OCCCO)cc2)=N[C@]1(CCS(=O)(=O)c1ccccc1)C(=O)NCc1ccccc1,0.985,1.05,0.289,0.76,1.5,1.74,1.32,-2.83 (inactive),1.89,0.683,1.55,0.182 (inactive),1.18 (inactive),3.49 (inactive),3.25,-0.382 (inactive),0.468,1.81,1.09,0.198
CC1(C)[C@@H]2CC(C(O)C3C=CC4C(=O)N(c5ccccc5)C(=O)C4N3Nc3ccccc3)=C[C@H]1C2 (stereo not given in full),0.11,-0.6,0.062,0.45,1.03,1.15,0.886,-0.559 (inactive),0.889,0.142,-0.0035,-0.4 (inactive),0.286 (inactive),-0.136 (inactive),2.58,-0.936 (inactive),-0.0008,-0.161,0.367,-0.0431
O=C1c2ccccc2[C@](Cc2ccccc2I)(C(=O)NC2CC2)[C@H](c2ccc(CO)cc2)N1Cc1ccccc1,0.16,-0.211,-0.0335,0.483,0.543,0.458,0.774,-3.11 (inactive),-0.364,-0.0994,0.735,-0.835 (inactive),-0.388 (inactive),-1.15 (inactive),2.86,0.192 (inactive),-0.0741,0.133,0.566,-0.0681
[N-]=[N+]=Nc1ccccc1C[C@]1(C(N)=O)N=C(c2ccc(OCCCO)cc2)O[C@H]1c1ccccc1,0.235,0.327,0.0931,0.373,0.361,1.82,1.22,-3.01 (inactive),0.85,-0.0237,0.203,0.515 (inactive),0.248 (inactive),0.143 (inactive),3.19,0.104 (inactive),-0.0893,-0.194,0.444,-0.115
CN1C(=O)[C@]2(Cc3ccccc3)N=C(c3ccc(OCCCO)cc3)O[C@@H]2c2ccccc21,0.547,0.758,-0.0333,0.802,0.826,1.36,1.35,-0.113 (inactive),0.265,0.12,1.55,-0.112 (inactive),-3.36 (inactive),2.26 (inactive),3.14,-0.538 (inactive),-0.0354,1.34,0.845,0.0492
COC(=O)[C@@]1(Cc2ccc(OC)cc2)[C@H]2c3cc(C(=O)N4CCCC4)n(Cc4ccccc4)c3C[C@H]2CN1C(=O)c1ccccc1,2.67,0.0681,0.788,0.784,1.61,1.98,1.36,0.42 (inactive),2.34,0.671,0.678,-0.183 (inactive),0.657 (inactive),1.12 (inactive),3.37,-0.801 (inactive),1.62,-0.242,1.05,1.25
CC(C)c1ccc(NN2C(C(O)C(c3ccccc3)c3ccccc3)C=CC3C(=O)N(c4ccccc4)C(=O)C32)cc1 (stereo not given),-0.304,-0.612,0.116,0.903,1.53,1.63,1.26,0.358 (inactive),1.25,0.452,1.56,0.709 (inactive),-0.223 (inactive),1.04 (inactive),2.63,-2.08 (inactive),0.0399,0.63,1.06,0.104
COc1ccc(C(=O)Nc2cccc(CN3C(=O)[C@]4(O[C@H](CCO)[C@@H]([Si](C)(C)c5ccc(OC)cc5)[C@@H]4C)c4ccccc43)c2)cc1,-0.442,0.193,-0.102,0.285,0.484,0.621,1.09,-3.19 (inactive),0.439,-0.179,1.56,0.412 (inactive),-14.9 (active),0.251 (inactive),1.83,1.03 (inactive),-0.164,0.822,1,-0.0675
